Structures can show the parent of a compound that is named as a salt.
Legend:
Details in all cases: compound concentration in added solution (µM; 5 µl added to 20 µl cells): 10; 18 h
A431 [1] = experiment: LBPA endosome anti-LBPA integrated intensity (sum per cell), Z-score; higher = more LBPA staining
In short: (§1)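 Reported values are Z-scores from AcuityXpress normalisation of per-cell integrated LBPA or filipin staining. HeLa MZ or A431 cells (3,500/well in 20 µl) were seeded onto 5 µl of 10 µM compound solution in duplicate 384-well plates, incubated 18 h, fixed in 4% PFA, stained and imaged at 20×. MetaXpress segmentation measured the intensity over the whole cell or within LBPA endosomes.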

HeLa MZ [2] = experiment: as above
In short: as §1

A431 [3] = experiment: whole-cell filipin (free cholesterol) integrated intensity, Z-score; higher = more cholesterol staining
In short: as §1

HeLa MZ [4] = experiment: as above
In short: as §1

A431 [5] = experiment: filipin (cholesterol) integrated intensity within LBPA endosomes, Z-score; higher = more cholesterol in LBPA endosomes
In short: as §1

HeLa MZ [6] = experiment: as above
In short: as §1

Row | SMILES | LBPA endosome anti-LBPA integrated intensity (z-score) (A431 [1]) | LBPA endosome anti-LBPA integrated intensity (z-score) (HeLa MZ [2]) | whole-cell filipin (z-score) (A431 [3]) | whole-cell filipin (z-score) (HeLa MZ [4]) | filipin (z-score) (A431 [5]) | filipin (z-score) (HeLa MZ [6])
1 | CN1CCC(=C2c3ccccc3Sc3ccccc32)CC1 [Pimethixene maleate] | 2.35 | 1.97 | 0.776 | -0.782 | 1.82 | 0.962
2 | CN(N=O)C(=O)N[C@@H](C=O)[C@@H](O)[C@H](O)[C@H](O)CO [Streptozotocin] | -0.585 | -0.52 | -0.71 | -0.525 | -0.474 | -0.51
3 | CCCCOc1ccc(C(=O)CCN2CCCCC2)cc1 [Dyclonine hydrochloride] | 0.717 | 0.215 | 0.502 | -0.794 | 0.482 | -0.156
4 | CO/N=C(\C(=O)N[C@@H]1C(=O)N2C(C(=O)O)=C(COC(N)=O)CS[C@H]12)c1ccco1 [Cefuroxime sodium salt] | -0.467 | -0.812 | -0.402 | 0.0343 | -0.419 | -0.472
5 | C[C@]12CC[C@@H]3c4ccc(O)cc4CC[C@H]3[C@@H]1CC[C@@H]2O [Estradiol-17 beta] | -0.253 | 0.492 | -0.4 | -1.01 | -0.426 | -0.515
6 | NS(=O)(=O)c1cc2c(cc1Cl)N=CNS2(=O)=O [Chlorothiazide] | -0.508 | -0.375 | -0.521 | -0.988 | -0.472 | -0.537
7 | CNc1ncnc2c1ncn2[C@@H]1O[C@H](CO)[C@@H](O)[C@H]1O [N6-methyladenosine] | -0.364 | 0.218 | -0.443 | 0.122 | -0.45 | -0.43
8 | Cc1c(Nc2ncccc2C(=O)O)cccc1C(F)(F)F [Flunixin meglumine] | -0.51 | -0.897 | -0.493 | -0.611 | -0.459 | -0.549
9 | Cc1c(C)c2c(c(C)c1O)CCC(C)(COc1ccc(CC3SC(=O)NC3=O)cc1)O2 (centres undefined) [Troglitazone] | -0.514 | -0.51 | -0.29 | -0.287 | -0.459 | -0.355
10 | Cn1c(=O)c2c(ncn2CC2OCCO2)n(C)c1=O [Doxofylline] | -0.341 | 0.313 | -0.207 | -0.159 | -0.416 | -0.528
11 | CN1CCc2cccc3c2[C@H]1Cc1ccc(O)c(O)c1-3 [R(-) Apomorphine hydrochloride hemihydrate] | 2.19 | 0.867 | -0.55 | -1.57 | 0.31 | -0.107
12 | CN(CCOc1ccc(CC2SC(=O)NC2=O)cc1)c1ccccn1 (centres undefined) [Rosiglitazone Hydrochloride] | -0.367 | 0.286 | 0.193 | 0.897 | -0.277 | -0.0127
13 | C=CCOc1ccccc1OCC(O)CNC(C)C (centres undefined) [Oxprenolol hydrochloride] | -0.0805 | 0.635 | 0.289 | 0.262 | -0.232 | -0.267
14 | CN(C)CCC(c1ccc(Cl)cc1)c1ccccn1 (centres undefined) [Chlorpheniramine maleate] | -0.653 | 0.363 | -0.45 | -0.192 | -0.443 | 0.105
15 | CCN(CC)C(=O)/C(C#N)=C/c1cc(O)c(O)c([N+](=O)[O-])c1 [Entacapone] | -0.554 | -0.84 | -0.719 | 0.0172 | -0.479 | -0.52
16 | O=C(c1ccc(OCCN2CCCCC2)cc1)c1c(-c2ccc(O)cc2)sc2cc(O)ccc12 [Raloxifene hydrochloride] | 2.74 | 1.35 | 1.48 | 2.28 | 3.61 | 5.61
17 | CCc1nn(CCCN2CCN(c3cccc(Cl)c3)CC2)c(=O)n1CCOc1ccccc1 [Nefazodone HCl] | 0.334 | 2.39 | 0.625 | 0.969 | 0.483 | 1.14
18 | CN(c1nccc(=O)[nH]1)C1CCN(c2nc3ccccc3n2Cc2ccc(F)cc2)CC1 [Mizolastine] | -0.6 | 0.425 | -0.708 | 0.222 | -0.551 | 0.0832
19 | Cc1ccc(-c2ncc(Cl)cc2-c2ccc(S(C)(=O)=O)cc2)cn1 [Etoricoxib] | -0.471 | -1.03 | -0.752 | -0.603 | -0.543 | -0.516
20 | CCCCOc1ccc(CC(=O)NO)cc1 [Bufexamac] | -0.196 | -0.501 | -0.337 | -0.569 | -0.313 | -0.483
21 | O=C(O)c1cccnc1 [Niacin] | -0.578 | -1.61 | -0.557 | -0.648 | -0.464 | -0.617
22 | Nc1ncnc2c1ncn2[C@@H]1O[C@H](CO)[C@@H](O)[C@@H]1O [Vidarabine] | -0.521 | 0.0226 | -0.393 | 0.669 | -0.496 | -0.54
23 | O=C(O)Cc1ccc(-c2ccccc2)cc1 [Felbinac] | -0.537 | -0.83 | -0.402 | -0.285 | -0.525 | -0.491
24 | Cc1c(Cl)cccc1Nc1ccccc1C(=O)O [Tolfenamic acid] | -0.417 | -0.76 | -0.809 | -0.604 | -0.464 | -0.636
25 | CCOC(=O)[N-]c1c[n+](N2CCOCC2)no1 [Molsidomine] | -0.56 | 0.0751 | -0.59 | -0.136 | -0.558 | -0.532

Row | SMILES | LBPA endosome anti-LBPA integrated intensity (z-score) (A431 [1]) | LBPA endosome anti-LBPA integrated intensity (z-score) (HeLa MZ [2]) | whole-cell filipin (z-score) (A431 [3]) | whole-cell filipin (z-score) (HeLa MZ [4]) | filipin (z-score) (A431 [5]) | filipin (z-score) (HeLa MZ [6])
26 | C#C[C@]1(O)CC[C@H]2[C@@H]3CCC4=Cc5oncc5C[C@]4(C)[C@H]3CC[C@@]21C [Danazol] | -0.455 | -0.444 | -0.615 | -0.566 | -0.449 | -0.556
27 | CCCN(CCC)C(=O)C(CCC(=O)O)NC(=O)c1ccccc1 (centres undefined) [Proglumide] | -0.629 | -1.36 | -1.22 | -0.766 | -0.53 | -0.607
28 | CCCCCCCN(CC)CCCC(O)c1ccc(NS(C)(=O)=O)cc1 (centres undefined) [Ibutilide fumarate] | 0.46 | 1.54 | 0.561 | 0.166 | 0.22 | 0.621
29 | NS(=O)(=O)c1cc2c(cc1Cl)NCNS2(=O)=O [Hydrochlorothiazide] | -0.538 | -1.08 | -0.757 | -0.0813 | -0.476 | -0.419
30 | CC1(C)S[C@@H]2[C@H](NC(=O)[C@H](NC(=O)N3CCNC3=O)c3ccccc3)C(=O)N2[C@H]1C(=O)O [Azlocillin sodium salt] | -0.496 | -0.655 | -0.388 | -0.517 | -0.464 | -0.493
31 | N=C(N)NCC1COC2(CCCCC2)O1 (centres undefined) [Guanadrel sulfate] | -0.435 | -0.453 | -0.472 | -0.401 | -0.413 | -0.438
32 | CC1COc2c(N3CCN(C)CC3)c(F)cc3c(=O)c(C(=O)O)cn1c23 (centres undefined) [Ofloxacin] | -0.519 | -0.166 | -0.939 | 0.125 | -0.532 | -0.106
33 | COc1ccc([C@@H]2Sc3ccccc3N(CCN(C)C)C(=O)[C@@H]2OC(C)=O)cc1 [Diltiazem hydrochloride] | -0.508 | 0.314 | -0.778 | -0.456 | -0.362 | -0.144
34 | CNC(=O)c1c(I)c(C(=O)NCC(=O)Nc2c(I)c(C(=O)O)c(I)c(C(=O)NCCO)c2I)c(I)c(N(C)C(C)=O)c1I [Ioxaglic acid] | -0.421 | -0.394 | -0.282 | -0.455 | -0.384 | -0.571
35 | C[C@@H]1C[C@H]2[C@@H]3CCC4=CC(=O)C=C[C@]4(C)[C@@]3(Cl)[C@@H](O)C[C@]2(C)[C@@]1(OC(=O)c1ccco1)C(=O)CCl [Mometasone furoate] | -0.183 | 0.598 | -0.317 | 1.11 | -0.214 | 0.7
36 | CCN(CC)CCOC(=O)C(c1ccccc1)c1ccccc1 [Adiphenine hydrochloride] | -0.67 | -1.15 | -1.14 | -0.931 | -0.574 | -0.637
37 | CC(C)(C)NC[C@H](O)COc1ccccc1C1CCCC1 [Penbutolol sulfate] | 1.31 | 0.815 | 1.46 | 0.313 | 1.3 | 0.914
38 | CCOC(=O)C1=C[C@]2(CC)CCCN3CCc4c(n1c1ccccc41)[C@@H]32 [Vinpocetine] | -0.0891 | 0.52 | -0.413 | -0.464 | -0.326 | -0.0256
39 | CN(C)CCOc1ccc(/C(=C(/CCCl)c2ccccc2)c2ccccc2)cc1 [Toremifene] | 2.64 | 0.267 | 2.3 | 1.93 | 2.35 | 3.94
40 | Cc1c(NC(C)C)c(=O)n(-c2ccccc2)n1C [Isopyrin hydrochloride] | -0.574 | -1.29 | -0.495 | -0.424 | -0.515 | -0.531
41 | CCOC1O[C@H]([C@@H](COCc2ccccc2)OCc2ccccc2)[C@H](OCc2ccccc2)[C@H]1O (some centres undefined) [Tribenoside] | 0.543 | 2.34 | 0.649 | 1.71 | 0.264 | 0.525
42 | Cc1c(N(C)C)c(=O)n(-c2ccccc2)n1C [Amidopyrine] | -0.435 | -0.447 | -0.729 | 0.0263 | -0.495 | -0.518
43 | CC(=O)O[C@]1(C(C)=O)CC[C@H]2[C@@H]3C=C(C)C4=CC(=O)CC[C@]4(C)[C@H]3CC[C@@]21C [Megestrol acetate] | -0.482 | -1.05 | -0.244 | 0.402 | -0.317 | -0.342
44 | COC(=O)C1=C(C#N)NC(C)=C(C(=O)OC(C)C)C1c1cccc([N+](=O)[O-])c1 (centres undefined) [Nilvadipine] | -0.407 | -0.929 | 0.11 | 0.875 | -0.268 | -0.158
45 | CCCNC(=O)NS(=O)(=O)c1ccc(Cl)cc1 [Chlorpropamide] | -0.658 | -1.65 | -0.845 | -0.558 | -0.591 | -0.571
46 | Nc1nc(=O)[nH]cc1F [Flucytosine] | -0.468 | -0.721 | -0.313 | -0.0984 | -0.463 | -0.623
47 | COc1c(N2CCNC(C)C2)c(F)cc2c(=O)c(C(=O)O)cn(C3CC3)c12 (centres undefined) [Gatifloxacin] | -0.517 | 0.0619 | -0.124 | 0.333 | -0.446 | 0.0101
48 | COc1cc(OC)c(C(=O)CCCN2CCCC2)c(OC)c1 [Buflomedil hydrochloride] | -0.502 | 0.473 | -0.535 | -0.534 | -0.503 | -0.263
49 | CC(=O)O[C@]1(C(C)=O)CC[C@H]2[C@@H]3C=C(Cl)C4=CC(=O)[C@@H]5C[C@@H]5[C@]4(C)[C@H]3CC[C@@]21C [Cyproterone acetate] | -0.264 | 0.704 | 0.568 | 0.591 | 0.113 | 0.108
